Assay [1] can be described thus: qHTS RealTime-Glo MT Cell Viability Assay in HepG2 cells - 40 hour (AID 1224870). Further: nearly all actives have a fitted effect of over 50% in size. An outline of the steps:
(§1)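 HepG2 cells (600/well) mixed with RealTime-Glo MT reagent, settled 5 h at 37 C/5% CO2 before compound addition. Nonlytic NanoLuc luminescence from viable-cell prosubstrate reduction read repeatedly during 40 h treatment at 37 C.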

Assay [2] can be described thus: A CellTox Green Cytotoxicity Assay to monitor cytotoxicity in HEK293 cells - 40 hour (AID 1224871). Further: nearly all actives have a fitted effect of over 45% in size. Further: potency means the concentration at half of the fitted maximal effect. An outline of the steps:
(§2)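 Each value comes from one timepoint of a single continuous run in which HEK293 cells with CellTox Green were exposed to compound for up to 40 h at 37 C, dye fluorescence rising with cell death.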

Assay [3] in a line: qHTS RealTime-Glo MT Cell Viability Assay in HepG2 cells - 8 hour (AID 1224873). Further: nearly all actives have a fitted effect of over 55% in size. An outline of the steps:
as §1

Assay [4] is described as follows: A CellTox Green Cytotoxicity Assay to monitor cytotoxicity in HepG2 cells - 16 hour (AID 1224876). Further: nearly all actives have a fitted effect of over 45% in size. Further: potency means the concentration at half of the fitted maximal effect. A digest of the protocol: (§3)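 Continuous culture of HepG2 cells with a membrane-impermeant DNA dye; rising fluorescence marks dead cells. Compound exposure lasted up to 40 h at 37 C, with reads every 8 h from 0 h.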
Assay [5] in a line: qHTS RealTime-Glo MT Cell Viability Assay in HepG2 cells - 32 hour (AID 1224877). Further: nearly all actives have a fitted effect of over 55% in size. A digest of the protocol:
(§4)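 Luminescence read-out: viable HepG2 cells reduce a prosubstrate to a NanoLuc substrate, giving a signal proportional to live cell number. Reads taken at 0, 8, 16, 24, 32 and 40 h of compound exposure at 37 C.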
(In general: In qHTS, concentration-response curves come from the screen itself.)

Assay [6] is described as follows: A CellTox Green Cytotoxicity Assay to monitor cytotoxicity in HepG2 cells - 24 hour (AID 1224878). Further: nearly all actives have a fitted effect of over 45% in size. Further: potency means the concentration at half of the fitted maximal effect. An outline of the steps: as §3
Assay [7] is described as follows: A CellTox Green Cytotoxicity Assay to monitor cytotoxicity in HepG2 cells - 40 hour (AID 1224879). Further: nearly all actives have a fitted effect of over 40% in size. Further: potency means the concentration at half of the fitted maximal effect. An outline of the steps:
as §3

A short description of assay [8]: qHTS RealTime-Glo MT Cell Viability Assay in HEK293 cells - 0 hour (AID 1224880). Further: top concentration of the series differs between compounds; nearly all actives have a fitted effect of over 45% in size. An outline of the steps: (§5)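 qHTS format; HEK293 cells with NanoLuc/prosubstrate reagent, 37 C/5% CO2 for 5 h pre-dosing; compounds 23 nL in DMSO; luminescence at each time point reflects viable cells.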
The nature of assay [9]: A CellTox Green Cytotoxicity Assay to monitor cytotoxicity in HEK293 cells - 32 hour (AID 1224881). Further: nearly all actives have a fitted effect of over 40% in size. Further: potency means the concentration at half of the fitted maximal effect. An outline of the steps:
as §2

Assay [10] in a line: A CellTox Green Cytotoxicity Assay to monitor cytotoxicity in HepG2 cells - 0 hour (AID 1224882). Further: nearly all actives have a fitted effect of over 35% in size. An outline of the steps: as §3
Assay [11] is described as follows: A CellTox Green Cytotoxicity Assay to monitor cytotoxicity in HepG2 cells - 32 hour (AID 1224883). Further: nearly all actives have a fitted effect of over 50% in size. Further: potency means the concentration at half of the fitted maximal effect. A digest of the protocol: as §3
Assay [12] in a line: A CellTox Green Cytotoxicity Assay to monitor cytotoxicity in HEK293 cells - 8 hour (AID 1224884). Further: nearly all actives have a fitted effect of over 35% in size. A digest of the protocol:
as §2

Assay [13] in a line: qHTS RealTime-Glo MT Cell Viability Assay in HepG2 cells - 16 hour (AID 1224885). Further: nearly all actives have a fitted effect of over 50% in size. An outline of the steps:
as §4

A short description of assay [14]: qHTS RealTime-Glo MT Cell Viability Assay in HEK293 cells - 24 hour (AID 1224886). Further: top concentration of the series differs between compounds; nearly all actives have a fitted effect of over 50% in size. An outline of the steps:
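Nonlytic real-time viability readout: viable cells convert prosubstrate to NanoLuc substrate, giving luminescence proportional to live cell number. HEK293, 600 cells/well, compound added after 5 h, continuous culture at 37 C.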

Assay [15] is described as follows: qHTS RealTime-Glo MT Cell Viability Assay in HEK293 cells - 8 hour (AID 1224887). An outline of the steps:
as §5

Assay [16] in a line: A CellTox Green Cytotoxicity Assay to monitor cytotoxicity in HEK293 cells - 16 hour (AID 1224888). Further: nearly all actives have a fitted effect of over 35% in size. An outline of the steps: as §2
Assay [17] is described as follows: qHTS RealTime-Glo MT Cell Viability Assay in HepG2 cells - 0 hour (AID 1224889). Further: nearly all actives have a fitted effect of over 50% in size. An outline of the steps:
as §4

The nature of assay [18]: qHTS RealTime-Glo MT Cell Viability Assay in HEK293 cells - 40 hour (AID 1224874). Further: nearly all actives have a fitted effect of over 50% in size. Conditions: RealTime-Glo luminescence; max response: hits give low values. A digest of the protocol: as §5
Assay [19] is described as follows: A CellTox Green Cytotoxicity Assay to monitor cytotoxicity in HEK293 cells - 24 hour (AID 1224875). An outline of the steps: as §2

The structures appear in SMILES notation. Values without a mark were called inactive. Records with an inconclusive call do not appear. Activity calls are given as the source filed them. The call rests on the fitted dose curve; in most records, active means well fitted curve in the direction sought with a large enough effect in the repeat runs; inconclusive means weak or mixed curves; inactive means no such curve, though single readings can be large; an effect the other way counts as inactive or inconclusive.
On the % scale 0 is the no-effect control and ±100 the full control effect.

Consider `Cc1c(O)cccc1O`, for which the Potency result in assay [1], in [2], in assay [3], in [4], in assay [5] and in assay [6] was “inactive” throughout. Further, the Potency result in assay [7], in [8], in assay [9], in [10], in [11] and in [12] was “inactive” throughout. Besides, the Potency entry in assay [13], in assay [14], in [15], in assay [16] and in assay [17] was “inactive” each time.
As for `CC(C)(C)c1nnc(NS(=O)(=O)c2ccccc2)s1`, the Potency entry in [1], in assay [2], in [4], in [6], in assay [7] and in assay [8] was “inactive” in each case. For the same compound, the Potency entry in [9], in assay [10], in [11], in assay [12], in assay [13] and in [14] was “inactive” each time. Moreover, the Potency result in [15], in assay [16] and in assay [17] was “inactive” throughout.
Take `CCO/C([O-])=N/c1c[n+](N2CCOCC2)no1`: the Potency entry in assay [1], in assay [2], in assay [3], in assay [4], in assay [5] and in [6] was “inactive” each time. Also, the Potency entry in [7], in [8], in [9], in assay [10], in [11] and in assay [12] was “inactive” each time. Besides, the Potency result in [15], in assay [16] and in assay [17] was “inactive” throughout. Besides, the max response in [18] is 5.08%.
Regarding `CCCCCSCCCCC`, the Potency result in assay [1], in assay [2], in [3], in assay [4], in assay [5] and in assay [6] was “inactive” each time. In addition, the Potency result in assay [7], in assay [8], in assay [9], in [10], in assay [11] and in [12] was “inactive” each time. Moreover, the Potency entry in assay [13], in assay [15], in [16] and in assay [17] was “inactive” each time. Further, the max response in assay [18] was -8.65%.
As for `O=C(c1ccccc1)C1CCCCC1`, the Potency entry in [1], in assay [3], in [5], in [8], in assay [10] and in assay [12] was “inactive” in each case. For the same compound, the Potency result in assay [13], in assay [14], in assay [15], in [16] and in assay [17] was “inactive” throughout. Moreover, the Potency is 24.5 µM (active) in [2]; 43.6 µM (active) in [4]; 49 µM (active) in assay [6]; 49 µM (active) in [7]; 24.5 µM (active) in assay [9]; 49 µM (active) in [11]. Further, the max response in assay [18] is -10.1%.
In the case of `O=C(CCCN1CCN(c2ccccn2)CC1)c1ccc(F)cc1`, the Potency result in assay [1], in [2], in assay [3], in assay [4], in assay [5] and in [6] was “inactive” each time. Further, the Potency result in assay [7], in assay [8], in [9], in assay [10], in [11] and in assay [12] was “inactive” throughout. In addition, the Potency result in [13], in [16] and in [17] was “inactive” each time.
Consider `Cc1cc(O)cc2c1O[C@](C)(CCC[C@H](C)CCC[C@H](C)CCCC(C)C)CC2`, for which the Potency result in assay [1], in assay [2], in [3], in assay [19], in assay [4] and in assay [6] was “inactive” each time. The Potency entry in assay [7], in [8], in [9], in assay [10], in [11] and in assay [12] was “inactive” in each case. The Potency result in assay [13], in assay [14], in assay [15], in assay [16] and in assay [17] was “inactive” each time. Also, the max response in [18] is 5.25%.
For the compound `NCCCNCCSP(=O)(O)O`, the values for the activity change, negative = cytotoxic in assay [1], in assay [5] and in assay [13] were 0.256% [at 6.97 µM], 1.78% [at 6.97 µM] and 0.263% [at 6.97 µM], respectively. Further, the cytotoxicity increase in assay [2] is -10.4% [at 6.97 µM]; in assay [4], -2.65% [at 6.97 µM]; in [7], -11.2% [at 6.97 µM]; in [9], -9.01% [at 6.97 µM]; in assay [11] it was -8.01% [at 6.97 µM]; in assay [12] it was 3.38% [at 6.97 µM]. The activity change in [19] is -8.68% [at 6.97 µM, hits give high values]; in [16], -4.83% [at 6.97 µM, hits give high values]. Also, the activity change, negative = cytotoxicity in [8] is -1.72% [at 6.97 µM]; in assay [14], 4.08% [at 6.97 µM]; in assay [15] it was 2.94% [at 6.97 µM]; in assay [17], -0.885% [at 6.97 µM]. Also, in [10], the cytotoxicity is 1.75% [at 6.97 µM].
In the case of `NC(CSCC(=O)O)C(=O)O` (centres undefined), the Potency entry in assay [1], in assay [2], in assay [3], in [19], in assay [4] and in [6] was “inactive” each time. The Potency entry in [7], in assay [8], in assay [10], in assay [11], in assay [12] and in assay [13] was “inactive” throughout. Further, the Potency entry in assay [14], in assay [15], in assay [16] and in assay [17] was “inactive” each time. Further, the max response in [18] is 7.24%.
